From PubChem
The sample as a whole holds a higher share of hits than the screen did.
VDR inhibitor: vitamin D3 receptor (human) inhibition; actives 0.93% (n = 400,000); VDR-SRC2-3 peptide fluorescence polarization, 2 h; AID 504847; Potency, µM, most hits filed as inhibitors
Target sequence (P11473 whole entry, looked up): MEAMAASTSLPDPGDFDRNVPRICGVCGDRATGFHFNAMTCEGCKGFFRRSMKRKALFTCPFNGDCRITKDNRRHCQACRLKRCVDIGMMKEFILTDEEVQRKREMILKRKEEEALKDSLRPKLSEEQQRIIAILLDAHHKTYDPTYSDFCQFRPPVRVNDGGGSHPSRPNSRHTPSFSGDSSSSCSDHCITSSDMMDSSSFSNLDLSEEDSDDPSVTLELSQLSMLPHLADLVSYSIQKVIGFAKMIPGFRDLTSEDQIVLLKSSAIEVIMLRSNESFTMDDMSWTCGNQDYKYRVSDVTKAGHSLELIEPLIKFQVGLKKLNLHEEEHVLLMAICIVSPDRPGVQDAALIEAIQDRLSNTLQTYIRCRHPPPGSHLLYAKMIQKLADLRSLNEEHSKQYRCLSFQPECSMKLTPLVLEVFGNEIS
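Compounds are added to VDR with labelled SRC2-3 coactivator peptide and held 2 h at room temperature. Inhibition of the VDR–peptide interaction is then read as a change in fluorescence polarization.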
Glioma ERSR ind: ER stress response induction in glioma. actives 0.02% (n = 420,000). AID 602332. U87-MG GRP78 promoter luciferase reporter, 16 h. Potency, µM, usual class: activators; further: series mostly up to about 76 µM; nearly all actives have a fitted effect of over 35% in size
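Stably transfected U87-MG human glioma cells carrying a GRP78-based luminescent sensor were seeded at 1000 cells/well, pin-dosed with compounds and incubated 16 h. Luciferase reagent was then added, and end-point luminescence was read after 10 min at room temperature.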
G9a block: G9a (human) methyltransferase inhibition; G9a H3K9 monomethylation, AlphaScreen, 2 h; Potency, µM (top dose mostly 102 µM), actives largely listed as inhibitors; actives 8.8% (n = 350,000); further: nearly all actives have a fitted effect of over 75% in size
Target sequence (Q96KQ7 913-1193 limits assumed): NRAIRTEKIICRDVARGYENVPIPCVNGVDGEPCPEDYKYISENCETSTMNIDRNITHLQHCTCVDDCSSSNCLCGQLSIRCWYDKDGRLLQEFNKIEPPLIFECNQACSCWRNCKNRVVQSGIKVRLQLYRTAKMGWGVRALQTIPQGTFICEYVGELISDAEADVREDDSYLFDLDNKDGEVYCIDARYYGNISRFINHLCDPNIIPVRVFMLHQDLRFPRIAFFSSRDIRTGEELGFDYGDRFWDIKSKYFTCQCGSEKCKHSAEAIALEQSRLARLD
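Chemiluminescent proximity detection of H3K9 monomethylation, read after 10 min bead incubation in the dark. Reaction: 20 nM G9a, 500 nM biotin-H3K9 peptide, 20 uM SAM cofactor, 2 h, room temperature, following 15 min enzyme-compound preincubation.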
ALOX12 inh: ALOX12 (human) lipoxygenase inhibition; P18054; purified 12hLO, xylenol orange hydroperoxide absorbance; Potency, µM (top dose mostly 108 µM), hits mostly inhibitors; actives 1.1% (n = 580,000); AID 1671190
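Purified human 12hLO (150 nM final) in 25 mM Hepes, 0.01% Triton X-100, pH 7.0 was preincubated 15 min at room temperature with compound. Then 40 uM arachidonic acid was added, 30 min. Hydroperoxide was read by Fe-XO absorbance ratio 573/405 nm.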
Sfp PPTase inh: Sfp phosphopantetheinyl transferase inhibition | Biochemical Sfp PPTase activity, qHTS | Potency, µM, hits mostly inhibitors | actives 3.5% (n = 310,000) | AID 1490;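 further: the enzyme is Sfp with the accession as filed and its product quenches rhodamine fluorescence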
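Fluorescence-quenching assay: 15 nM Sfp-PPTase preincubated 15 min at room temperature with compound, then 5 uM rhodamine-CoA and 12.5 uM BHQ-2-labelled YbbR peptide added. Fluorescence (ex 525/em 598 nm) read at start and after 30 min; difference gives rate.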
A number is an active result; – = inactive; ? = inconclusive; · = no result given; ! = a repeat was not active; [ ] = dose if it differs, or a comment. The call rests on the fitted dose curve; in most records, active means well fitted curve in the direction sought with a large enough effect; inconclusive means small, poorly fitted or top-dose-only effect, or another doubt; inactive means no such curve, though single readings can be large; an effect the other way counts as inactive or inconclusive.

SMILES	VDR inhibitor	Glioma ERSR ind	G9a block	ALOX12 inh	Sfp PPTase inh
Cc1cc(C)nc(SCC(=O)NNS(=O)(=O)c2ccc(C#N)cc2)n1	–	–	7.9µM	?	·
CCOC(=O)c1nc(N(C)c2cccc(C)c2)c2ccccc2n1	·	·	·	–	·
CN(CC(=O)NC(=O)Nc1ccccc1F)Cc1cccc(C#N)c1	·	·	·	–	·
O=C(NC1CCN(S(=O)(=O)c2cccc(F)c2F)CC1)C1CC1	·	·	·	–	·
CCOc1ccc(CN2CCN(S(=O)(=O)c3ccc(NC(C)=O)cc3)CC2)cc1OC	–	–	6.3µM	?	–
CN(C)c1ccc(-c2noc([C@@H]3CCCN3CC3CCCCC3)n2)cn1	·	·	·	–	·
COc1cccc(-c2nn(-c3ccccc3)cc2C(=O)NCC(=O)O)c1	–	–	50µM	?	–
CCc1nnc(SCc2cc(C)ccc2C)c2cc3sc(C)cc3n12	–	–	10µM	–	·
NC(=O)C(=O)NN=C1C2CC3CC(C2)CC1C3	–	–	45µM	–	–
C[C@@H]1NC(=O)[C@H](CC(N)=O)NC(=O)c2cc([N+](=O)[O-])cc(I)c2OCC[C@@H](C(=O)NC(CC(=O)O)C(N)=O)NC1=O (some centres undefined)	–	–	28.2µM	–	–
O=C1OCCN1N1CCOC1=O	–	–	·	–	·
CCc1nnc(SCC(=O)Nc2nccs2)n1CC	–	–	–	?	–
c1ccc2sc(SN3CCOCC3)nc2c1	?	–	?	12.6µM!	–
Cc1ccc(S(=O)(=O)NC[C@H]2O[C@@H](CO)[C@@H](O)[C@H]2N2CCN(c3cccc(C(F)(F)F)c3)CC2)cc1	·	·	·	16µM	·
COc1cc2c(cc1OC)CN(C(=O)c1ccc([N+](=O)[O-])o1)CC2	–	?	56µM	–	–
CCN(CC)c1cccc(OCC(=O)N2c3ccccc3CC2C)c1 (centres undefined)	–	–	10µM	?	·
Clc1ccc(CSc2nnc(-c3ccccn3)n2Cc2ccco2)cc1Cl	·	–	·	–	·
CC(=O)NCCC(=O)N1Cc2ccccc2CC2(CCCN2CC2CCCCC2)C1 (centres undefined)	·	·	·	–[6.33 µM]	·
CC(=O)c1ccc(Nc2nc(-c3sc(C)nc3C)cs2)cc1	·	–	·	–	·
COc1ccccc1CNCC(O)Cn1c2ccccc2c2ccccc21 (centres undefined)	–	–	–	–	–
CCN(CC)C(=O)c1sc2nc(Cc3ccccc3)[nH]c(=O)c2c1C	?	–	?	–	–
Cc1ccc(N2C(=O)C3C4C=CC(CC4)C3C2=O)cc1[N+](=O)[O-] (centres undefined)	–	–	–[0.501 µM]	?	32µM
COc1ccccc1Nc1ccc(S(=O)(=O)N2CCCCC2)cc1[N+](=O)[O-]	–	–	?	–	–
CC1CCN(C(=O)COC(=O)c2cc([N+](=O)[O-])ccc2N2CCOCC2)CC1	–	–	–[0.501 µM]	–	·
O=C(O)CCn1cc(/C=C\C(=O)c2ccc(Cl)cc2)c(-c2cccc(Br)c2)n1	50µM	–	–	?	–
SMILES	VDR inhibitor	Glioma ERSR ind	G9a block	ALOX12 inh	Sfp PPTase inh
Cc1cccc(N(CC(=O)O)CC(=O)O)c1	–	–	11µM	–	–
CCC1(C)N([O-])C(C)=C(c2ccccc2)[N+]1=O (centres undefined)	–	–	–[12.7 µM]	–	–
O=C(O)C(c1c[nH]c2ccc(CO)cc12)N1CCN(CCNc2cc(=O)oc3ccccc23)CC1 (centres undefined)	·	·	·	–	·
O=C(c1cc2ccccc2[nH]1)N(Cc1cccs1)C1CC1	·	·	·	–	·
O=C(NCc1cccs1)c1nc(-c2cccs2)no1	–	–	–	–	–
Cc1ccc(C)c(C(C)NC(=O)COc2ccccc2C#N)c1 (centres undefined)	·	·	·	–	·
CCCC/C(=N\NC(C)=O)c1ccccc1	·	·	·	–	·
CC(=O)Nc1ccc(S(=O)(=O)Nc2ncccn2)cc1	–	–	–	–	–
CCCCCCCCS(=O)CCCCC(=O)O (centres undefined)	·	·	·	–	·
COc1ccc(NC(=O)c2sc3nc(N4CCCC4)c4c(c3c2N)CC(C)(C)OC4)cc1	–	–	·	?	10µM
COc1ccc(NC(=O)CC2C(=O)N(c3ccc(OC)cc3)C(=O)N2C(C)C)cc1 (centres undefined)	–	–	56µM	–	–
c1ccc(N2CCSC2c2cccs2)cc1 (centres undefined)	·	·	·	–	·
Cc1cc(C(=O)Nc2nc(-c3ccccn3)cs2)ccc1[N+](=O)[O-]	–	–	40µM	–	–
CC(C)N1C(=S)N(Cc2ccco2)C(=O)C1CC(=O)Nc1ccccc1 (centres undefined)	–	–	50.1µM	?	–
COc1cc(S(=O)(=O)N2CCN(Cc3cccs3)CC2)ccc1NC(C)=O	?	–	–	–	·
COc1ccccc1N1CCN(S(=O)(=O)c2ccc(-n3cnnn3)c(C)c2)CC1	–	–	?	–	–
CN1CC(=O)N(C2CCC2)Cc2c1ncnc2N1CCC(c2ccccc2)CC1	·	·	·	–	·
CC(C)n1cnnc1-c1nn(C)c2c1CN(C(=O)Cc1c[nH]c3ccccc13)CC2	·	·	·	–	·
Cc1c(-c2ccc(F)cc2)[n+](=O)c(-c2ccc(Cl)cc2)c(C)n1[O-]	·	·	·	–	·
CCOc1ccc(C2C3=C(CCCC3=O)Nc3nc(-c4ccc(Cl)cc4)nn32)cc1 (centres undefined)	·	·	·	–	·
CCCCN1CN(S(=O)(=O)c2ccc(OC)cc2)c2nc3ccccc3nc21	–	–	35µM	–	–
CCOc1cc(N2CCOCC2)c(OCC)cc1NC(=O)Cc1cccc(OC)c1	–	–	50µM	–	–
Nn1c(SCC(=O)Nc2nccs2)nnc1C1CC1	–	–	40µM	·	–
COC(=O)CCN(C(=O)C12CC3CC(CC(C3)C1)C2)c1ccccn1	–	–	–	–	–
Cn1nc(C(=O)OCCOc2ccccc2Cl)c2ccccc2c1=O	·	·	·	–	·
SMILES	VDR inhibitor	Glioma ERSR ind	G9a block	ALOX12 inh	Sfp PPTase inh
COc1ccc(NC(=S)N(CCCN2CCCCC2)Cc2cccs2)cc1	–	–	?	–	–
O/C(=C\c1nc2ccccc2[nH]1)c1cccs1	?	–	25µM	?	–
CCNC(=O)O[C@@H]1CO[C@H]2[C@@H]1OC[C@@H]2NC(=S)Nc1ccc(N(C)C)cc1	·	·	·	112µM	·
Cc1cc(Cl)cc(Cl)c1OCCN1CCCC1	–	–	50µM	?	–
CCc1nnc(NS(=O)(=O)c2ccc(N/C=C/C(=O)c3ccc(C)cc3)cc2)s1	–	–	40µM	?	–
Cc1cccc(-c2nc(CNC(=O)c3ccco3)cs2)c1	–	–	50µM	–	–
Cc1ccc(NC(=O)c2cc3c(cc2C)OCCCO3)c(C)c1	·	·	·	–	·
COC(=O)CSC1=C(C#N)C(c2ccc(C(C)C)cc2)CC(=O)N1 (centres undefined)	–	–	?	–	–
C=CCNC(=S)NNC(=O)C(CCCC)CC(C)(C)O (centres undefined)	–	–	?	–	17.8µM
CCCN1CCN(c2nnc(-n3cccc3CN3CCN(C4CCCCC4)CC3)s2)CC1	·	·	·	–	·
O=C(NCc1cccnc1)c1cc2ccccc2oc1=O	–	–	50µM	–	–
CN(C)CCCN(C(=O)c1ccc2c(c1)OCCO2)c1nc2ccccc2s1	–	–	–	?	·
